For some assays here: Entries with a potency or affinity are not part of this list.

What all share (set-up): scale not given: direction of the effect not stated beside the values
Assay [1] concerns the target Protein translocase subunit SecA (Escherichia coli (strain K12)) (UniProt P10408). Nature of the assay: Assay to Identify E. coli SecA ATPase Inhibitors. The assay is classed as functional. The settings on record: 30 µM.
Assay [2] addresses T1, Ubiquitin-activating enzyme e1, putative (Leishmania donovani (strain BPK282A1)) (UniProt E9BSI1).
T1 sequence (whole entry): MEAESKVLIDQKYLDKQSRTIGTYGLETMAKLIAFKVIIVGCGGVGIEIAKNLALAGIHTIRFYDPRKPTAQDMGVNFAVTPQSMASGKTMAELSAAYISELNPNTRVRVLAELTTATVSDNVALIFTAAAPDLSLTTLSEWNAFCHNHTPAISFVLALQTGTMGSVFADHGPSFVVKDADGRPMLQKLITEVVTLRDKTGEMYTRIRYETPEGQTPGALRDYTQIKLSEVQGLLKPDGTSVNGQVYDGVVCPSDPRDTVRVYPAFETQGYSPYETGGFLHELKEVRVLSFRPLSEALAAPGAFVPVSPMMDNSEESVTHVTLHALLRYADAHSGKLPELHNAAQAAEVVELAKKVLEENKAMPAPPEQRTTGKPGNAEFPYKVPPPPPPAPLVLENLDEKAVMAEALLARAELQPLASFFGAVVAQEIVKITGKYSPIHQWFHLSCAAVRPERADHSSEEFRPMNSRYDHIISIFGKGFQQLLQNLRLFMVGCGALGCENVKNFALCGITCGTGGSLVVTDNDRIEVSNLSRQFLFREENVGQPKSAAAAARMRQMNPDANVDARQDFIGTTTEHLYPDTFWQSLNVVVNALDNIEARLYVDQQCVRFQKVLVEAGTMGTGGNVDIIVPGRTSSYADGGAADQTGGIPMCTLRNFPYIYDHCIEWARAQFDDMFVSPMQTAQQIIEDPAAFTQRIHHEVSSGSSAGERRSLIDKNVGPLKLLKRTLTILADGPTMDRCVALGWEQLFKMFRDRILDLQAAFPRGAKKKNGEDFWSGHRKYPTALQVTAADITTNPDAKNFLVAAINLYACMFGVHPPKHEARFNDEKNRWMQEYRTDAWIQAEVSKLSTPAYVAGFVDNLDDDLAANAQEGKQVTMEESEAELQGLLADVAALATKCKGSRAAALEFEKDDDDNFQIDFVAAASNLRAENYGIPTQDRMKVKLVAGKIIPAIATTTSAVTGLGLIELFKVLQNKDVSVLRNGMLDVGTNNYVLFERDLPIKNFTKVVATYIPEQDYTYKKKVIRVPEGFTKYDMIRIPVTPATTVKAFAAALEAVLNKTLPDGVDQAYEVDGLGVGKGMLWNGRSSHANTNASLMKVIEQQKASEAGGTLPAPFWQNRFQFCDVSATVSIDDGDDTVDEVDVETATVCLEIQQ
Kind of assay: Leishmania donovani Ubiquitin Activating Enzyme (LdE1). Format: functional. Particulars: 30 µM.

Assay [3] addresses AMP-activated protein kinase, AMPK (Homo sapiens) (UniProt P54646+O43741+P54619+Q9UGJ0+Q9Y478+Q13131+Q9UGI9). Kind of assay: AMP-dependent Kinase enzyme assay. An in vitro enzyme assay that detects ADP turnover that is directly proportional to AMPK activity. This uses naive AMPK that is activated during the assay with MK-8722. Format: functional. Particulars: 30 µM.
Assay [4] addresses Sialic acid-binding Ig-like lectin 9 (Homo sapiens) (UniProt Q9Y336). Nature of the assay: Hs-Siglec9 ALPHAscreen SOP 20170721. The settings on record: 10 µM. A general note: In Alpha technology, singlet oxygen from a donor bead excites a nearby acceptor bead.
For assay [5], the system named is Trypanosoma cruzi. Kind of assay: Trypanosoma cruzi phosphomannomutase and mannose-1-phosphate guanylyltransferase assay. The assay is classed as functional. Particulars: 10 µM.
For assay [6], the target named is T2, Arginase-2, mitochondrial (Homo sapiens) (UniProt P78540).
T2 sequence (whole entry): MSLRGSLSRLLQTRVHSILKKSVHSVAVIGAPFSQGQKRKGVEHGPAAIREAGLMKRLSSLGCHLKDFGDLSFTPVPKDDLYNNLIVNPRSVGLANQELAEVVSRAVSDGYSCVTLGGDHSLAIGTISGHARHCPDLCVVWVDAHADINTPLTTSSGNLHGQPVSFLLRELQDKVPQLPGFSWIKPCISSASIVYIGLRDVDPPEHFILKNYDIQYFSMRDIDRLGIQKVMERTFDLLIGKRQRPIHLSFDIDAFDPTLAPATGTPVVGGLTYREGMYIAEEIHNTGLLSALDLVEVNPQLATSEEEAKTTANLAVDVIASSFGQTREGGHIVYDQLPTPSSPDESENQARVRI
Nature of the assay: in vitro enzyme assay to detect the production of urea directly proportional to the activity of Arginase II. Further: in the data most compounds retested in dose-response had high values. The assay is classed as functional. The settings on record: 33.3 µM.

Assay [7] deals with T3, Proteasome subunit beta (Trypanosoma cruzi) (UniProt O96673).
T3 sequence (whole entry): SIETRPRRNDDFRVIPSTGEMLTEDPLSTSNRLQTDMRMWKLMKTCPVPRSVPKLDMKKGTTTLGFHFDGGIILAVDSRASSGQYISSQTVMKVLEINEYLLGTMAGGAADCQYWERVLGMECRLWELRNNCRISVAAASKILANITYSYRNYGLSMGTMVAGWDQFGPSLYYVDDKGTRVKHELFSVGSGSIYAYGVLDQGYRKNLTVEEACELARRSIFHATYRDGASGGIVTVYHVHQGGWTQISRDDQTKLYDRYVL
Kind of assay: Trypanosoma cruzi proteasome chymotrypsin-like activity (TcProtChymo) assay. Further: in the data most compounds retested in dose-response had high values. Format: functional. Particulars: 9.37 µM.

For assay [8], the species on record is Homo sapiens. Nature of the assay: To identify inhibition of the IFN signalling (Jak-Stat) pathway via expression of an eGFP reporter gene under the control of an IFN-stimulated response element (ISRE) containing MxA promoter. The assay is classed as functional. Particulars: 30 µM. A general note: A reporter such as luciferase makes a cellular process visible.

Assay [9] deals with T4, Tyrosyl-tRNA synthetase, putative (Trypanosoma cruzi (strain CL Brener)) (UniProt Q4DSP6).
T4 sequence (whole entry): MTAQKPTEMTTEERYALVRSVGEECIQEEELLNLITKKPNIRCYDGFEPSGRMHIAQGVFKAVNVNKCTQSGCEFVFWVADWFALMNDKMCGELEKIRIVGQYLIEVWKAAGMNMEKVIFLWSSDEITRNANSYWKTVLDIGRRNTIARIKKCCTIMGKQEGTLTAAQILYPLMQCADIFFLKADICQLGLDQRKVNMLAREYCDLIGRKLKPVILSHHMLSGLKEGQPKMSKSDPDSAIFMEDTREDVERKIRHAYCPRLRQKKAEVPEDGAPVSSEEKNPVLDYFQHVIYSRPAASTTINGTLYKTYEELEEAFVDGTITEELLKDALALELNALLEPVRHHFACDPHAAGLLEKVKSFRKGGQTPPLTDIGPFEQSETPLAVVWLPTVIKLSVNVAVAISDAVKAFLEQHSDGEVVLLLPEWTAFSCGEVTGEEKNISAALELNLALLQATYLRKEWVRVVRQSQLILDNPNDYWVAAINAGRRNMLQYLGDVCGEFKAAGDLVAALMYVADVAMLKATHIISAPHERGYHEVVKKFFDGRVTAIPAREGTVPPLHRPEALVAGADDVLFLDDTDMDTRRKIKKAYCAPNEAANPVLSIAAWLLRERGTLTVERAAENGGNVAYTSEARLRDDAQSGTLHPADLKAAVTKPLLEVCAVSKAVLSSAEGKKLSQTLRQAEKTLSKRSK
Kind of assay: Trypanosoma cruzi tyrosyl tRNA synthetase (TcYRS) _High Tyrosine SOP. Further: in the data most compounds retested in dose-response had high values. The assay is classed as functional. The settings on record: 30 µM.

The target of assay [10] is T4, Tyrosyl-tRNA synthetase, putative (Trypanosoma cruzi (strain CL Brener)). Kind of assay: Trypanosoma cruzi tyrosyl tRNA synthetase (TcYRS) SOP. The settings on record: 30 µM. The assay is classed as functional.
Assay [11] has as its target Chromo domain-containing protein 1 (Saccharomyces cerevisiae (strain ATCC 204508 / S288c) (Baker's yeast)) (UniProt P32657). Kind of assay: ScCHD-1 Enzyme Inhibition Assay. Further: in the data most compounds retested in dose-response had high values. The assay is classed as functional. Particulars: 30 µM.

Protein translocase subunit SecA (Escherichia coli (strain K12)), sequence (P10408 whole entry): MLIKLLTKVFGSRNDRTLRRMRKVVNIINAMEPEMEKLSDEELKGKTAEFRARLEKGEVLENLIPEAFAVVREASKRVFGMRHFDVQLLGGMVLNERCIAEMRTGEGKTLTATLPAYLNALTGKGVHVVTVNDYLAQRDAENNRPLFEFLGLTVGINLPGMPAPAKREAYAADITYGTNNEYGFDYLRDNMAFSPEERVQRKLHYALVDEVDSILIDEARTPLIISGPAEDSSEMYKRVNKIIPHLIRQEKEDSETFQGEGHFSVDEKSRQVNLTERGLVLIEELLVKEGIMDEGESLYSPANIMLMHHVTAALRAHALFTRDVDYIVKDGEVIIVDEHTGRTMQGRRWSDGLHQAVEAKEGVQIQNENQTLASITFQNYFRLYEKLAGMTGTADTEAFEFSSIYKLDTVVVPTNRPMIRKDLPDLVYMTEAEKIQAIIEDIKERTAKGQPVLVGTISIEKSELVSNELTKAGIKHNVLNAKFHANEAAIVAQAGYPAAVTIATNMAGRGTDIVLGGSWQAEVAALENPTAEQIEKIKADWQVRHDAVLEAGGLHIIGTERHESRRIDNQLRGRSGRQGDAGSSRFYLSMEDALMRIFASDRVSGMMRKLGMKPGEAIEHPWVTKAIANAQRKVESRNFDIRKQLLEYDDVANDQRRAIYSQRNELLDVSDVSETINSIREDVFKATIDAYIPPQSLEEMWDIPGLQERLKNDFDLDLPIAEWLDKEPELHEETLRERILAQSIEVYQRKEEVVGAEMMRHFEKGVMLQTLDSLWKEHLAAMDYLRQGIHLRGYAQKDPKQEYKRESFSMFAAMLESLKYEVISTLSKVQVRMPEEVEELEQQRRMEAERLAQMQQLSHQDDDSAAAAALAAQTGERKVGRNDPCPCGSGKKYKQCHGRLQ
Sialic acid-binding Ig-like lectin 9 (Homo sapiens), sequence (Q9Y336 whole entry): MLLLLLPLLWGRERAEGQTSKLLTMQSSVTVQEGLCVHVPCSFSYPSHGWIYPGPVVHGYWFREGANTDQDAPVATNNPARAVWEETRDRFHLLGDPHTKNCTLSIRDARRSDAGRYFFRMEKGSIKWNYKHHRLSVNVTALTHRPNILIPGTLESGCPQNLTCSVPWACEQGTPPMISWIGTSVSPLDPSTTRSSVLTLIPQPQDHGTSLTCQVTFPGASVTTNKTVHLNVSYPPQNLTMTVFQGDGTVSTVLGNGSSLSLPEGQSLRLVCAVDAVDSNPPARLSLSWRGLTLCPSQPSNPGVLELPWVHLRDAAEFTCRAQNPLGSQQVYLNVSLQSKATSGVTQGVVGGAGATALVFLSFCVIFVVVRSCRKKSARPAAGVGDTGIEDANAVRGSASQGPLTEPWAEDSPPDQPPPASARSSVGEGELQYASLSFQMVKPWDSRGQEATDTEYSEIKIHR
Chromo domain-containing protein 1 (Saccharomyces cerevisiae (strain ATCC 204508 / S288c) (Baker's yeast)), sequence (P32657 whole entry, the tested form may be a part): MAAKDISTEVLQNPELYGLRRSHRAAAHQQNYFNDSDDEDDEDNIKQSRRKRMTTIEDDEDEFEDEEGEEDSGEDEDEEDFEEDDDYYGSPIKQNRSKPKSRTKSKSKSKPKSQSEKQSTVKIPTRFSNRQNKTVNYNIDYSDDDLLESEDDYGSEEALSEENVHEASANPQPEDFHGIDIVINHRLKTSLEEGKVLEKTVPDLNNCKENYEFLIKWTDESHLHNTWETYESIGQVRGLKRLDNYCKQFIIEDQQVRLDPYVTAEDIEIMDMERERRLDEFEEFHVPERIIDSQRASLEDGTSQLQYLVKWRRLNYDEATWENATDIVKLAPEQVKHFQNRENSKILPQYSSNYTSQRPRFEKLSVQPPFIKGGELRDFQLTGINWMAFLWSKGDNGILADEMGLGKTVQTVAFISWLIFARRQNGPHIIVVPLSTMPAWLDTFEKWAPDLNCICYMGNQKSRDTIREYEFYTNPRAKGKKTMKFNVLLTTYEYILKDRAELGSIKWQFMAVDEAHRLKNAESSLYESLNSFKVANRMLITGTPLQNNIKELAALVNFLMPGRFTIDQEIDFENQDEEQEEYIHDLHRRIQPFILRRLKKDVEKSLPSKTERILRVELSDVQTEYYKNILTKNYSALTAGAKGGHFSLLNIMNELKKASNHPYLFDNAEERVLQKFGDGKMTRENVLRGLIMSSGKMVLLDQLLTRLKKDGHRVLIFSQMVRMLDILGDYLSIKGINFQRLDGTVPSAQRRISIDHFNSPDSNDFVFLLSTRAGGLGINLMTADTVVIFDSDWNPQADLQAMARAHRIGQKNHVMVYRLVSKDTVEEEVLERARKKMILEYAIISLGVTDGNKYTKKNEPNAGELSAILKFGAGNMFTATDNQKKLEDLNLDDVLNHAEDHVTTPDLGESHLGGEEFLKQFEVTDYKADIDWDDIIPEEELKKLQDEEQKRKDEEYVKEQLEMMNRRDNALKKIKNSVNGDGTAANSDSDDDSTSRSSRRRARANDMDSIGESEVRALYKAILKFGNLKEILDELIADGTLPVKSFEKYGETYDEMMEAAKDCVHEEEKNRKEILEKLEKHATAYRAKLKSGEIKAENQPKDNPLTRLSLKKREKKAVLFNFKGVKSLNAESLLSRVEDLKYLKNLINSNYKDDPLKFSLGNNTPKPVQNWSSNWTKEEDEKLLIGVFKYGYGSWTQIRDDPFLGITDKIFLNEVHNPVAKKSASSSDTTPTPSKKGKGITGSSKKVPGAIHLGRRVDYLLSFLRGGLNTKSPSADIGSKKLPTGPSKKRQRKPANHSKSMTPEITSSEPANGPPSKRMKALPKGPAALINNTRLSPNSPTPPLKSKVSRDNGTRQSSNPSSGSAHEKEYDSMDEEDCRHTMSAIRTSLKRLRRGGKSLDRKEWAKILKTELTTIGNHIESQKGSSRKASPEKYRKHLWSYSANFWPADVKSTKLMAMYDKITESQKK

For `NC(=O)C1CCN(C(=O)c2cccc(CN3CCOCC3)c2)CC1`, the Percent Effect was -0.727% in [1]; 6.94% in assay [2]; 4.41% in [3]; 25.6% in [4]; 4.57% in assay [5]; 2.21% in assay [6]. Also, the Percent Effect was 0.702% in assay [7]; -3.07% in assay [8]; 1.05% in assay [9]; 0% in [10]; 79% in assay [11].

For the molecule `CC(CN1CCC2(CC1)c1nc[nH]c1CCN2S(C)(=O)=O)C(F)(F)F` (stereo not given), the Percent Effect in [1] is -5.83%; in [2] it was 4.17%; in assay [3], -4.55%; in assay [4], 0.526%; in assay [5] it was -2.62%; in assay [6], -1.77%. Further, the Percent Effect in [7] was 8.07%; in [8], -8.95%; in [9], 3.16%; in assay [10] it was 2.56%; in assay [11], -1.32%.

Take `CCS(=O)(=O)N1Cc2nccn2CC(COc2cccnc2)C1` (stereo not given): the Percent Effect in [1] is -5.39%; in [2], 10.7%; in assay [3], -4.67%; in assay [4], 3.69%; in [5] it was 3.48%; in [6], -35.7%. Besides, the Percent Effect in assay [7] was 15.4%; in assay [8], 3.42%; in assay [9], 7.29%; in [10] it was 12.5%; in [11] it was -8.7%.

Take `CC(C)COCC(NC(=O)c1ccccn1)c1ccco1` (stereo not given): the Percent Effect in [1] was -2.06%; in assay [2], 13.5%; in [3], -1.56%; in [4], 0.407%; in assay [5], 4.62%; in assay [6] it was -8.02%. The Percent Effect was 5.04% in assay [7]; 5.29% in assay [8]; 9.36% in [9]; 16.1% in assay [10]; -8.79% in assay [11].

With `Cc1nc(C)n(CC2CN(Cc3cccc4c3OCCO4)CCO2)n1` (stereo not given), the Percent Effect is -6.14% in assay [1]; 18.4% in assay [2]; -1.72% in [3]; 0.869% in assay [4]; 3.46% in assay [5]; 1.08% in assay [6]. Besides, the Percent Effect is 1.78% in [7]; 2.86% in [8]; 11.3% in assay [9]; 28.4% in assay [10]; -8.32% in assay [11].

`Cc1ccc(CN2CCc3ncnc(C4CC4)c3CC2)s1`: the Percent Effect in assay [1] is 1.05%; in assay [2], 5.33%; in assay [3], 5.76%; in assay [4], -4.5%; in [5] it was -5.41%; in assay [6], -54.3%. Also, the Percent Effect was 6.15% in [7]; 43.3% in [8]; 8.33% in assay [9]; 12.5% in assay [10]; -7.16% in assay [11].

As to `Cc1cnc(C)c(N2CCN(Cc3ccc(-c4cc[nH]n4)o3)CC2)n1`, the Percent Effect was -0.779% in assay [1]; 10.7% in assay [2]; -20.1% in [3]; 21.3% in [4]; 5.94% in [5]; 7.29% in assay [6]. Also, the Percent Effect in assay [7] was 22.7%; in assay [8], 32%; in assay [9], 7.1%; in assay [10], 16.1%; in [11], -4.34%.

`CCCS(=O)(=O)N1CCC2(CC1)CN(c1ccccn1)CCO2`: the Percent Effect is -4.44% in [1]; 4% in assay [2]; -4.84% in assay [3]; -5.06% in assay [4]; -11% in [5]; -11.8% in [6]. Further, the Percent Effect in assay [7] was 11.8%; in [8], -5.14%; in [9], 0%; in assay [10], -2.56%; in [11], -7.42%.

Take `CCc1noc(C(C)N(C)CC(=O)Nc2cccc(C)n2)n1` (stereo not given): the Percent Effect in assay [1] is 0.372%; in [2], 0%; in assay [3], 5.73%; in assay [4], 0.963%; in assay [5], -0.979%; in assay [6], 0.909%. The Percent Effect is 7.28% in assay [7]; 0.0607% in [8]; -1.07% in [9]; 0% in [10]; 2.92% in [11].

Take `Cc1cc(N2CCN(Cc3nccn3C)CC2)cc(C)n1`: the Percent Effect in assay [1] was -3.69%; in [2], 1.39%; in assay [3], -5.16%; in [4], -5.41%; in [5], -5.93%; in assay [6], -0.883%. In addition, the Percent Effect is 12.1% in [7]; -10.6% in [8]; 0% in [9]; -2.56% in [10]; -1.23% in assay [11].

These data come from ChEMBL document CHEMBL3988442, “University of Dundee, Small-Polar-MMV Screening Library” (2021).
